Among the data in PubChem BioAssay are outcome, activity change, negative = cytotoxicity and max activity values, retold here.

Experiment [1] can be described thus: RMG-1 ovarian cancer cell viability loss – cherry-pick, dose response (AID 687029;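 active = signal drop whose fitted half-maximal concentration is at most twice the top valid dose, in every test run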;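 note: cells exposed to compound for 96 hours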).
Experiment [2] in a line: IOSE-T80 viability loss, PAX8-independent line – cell-based, cherry-pick, selectivity assay for PAX8 inhibitor project, dose response (AID 687032;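 active = fitted half-maximal concentration for viability loss no higher than twice the top valid dose, in every repeat run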;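 note: cells exposed to compound for 96 h before reading; 0% = neutral control wells and -100% = 2 µM mitoxantrone kill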).
A short description of experiment [3]: general cell-killing toxicity readout – plate reader, dry powder samples, cytotoxicity control for PAX8 inhibitor project, dose response (AID 743021).
Experiment [4] is described as follows: IGROV1 cell killing – plate reader, dry powder samples, PAX8 inhibitor project, dose response (AID 743043).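 Note: more negative means fewer viable cells or more cytotoxicity.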
Experiment [5] in a line: toxicity toward immortalized ovarian surface epithelium – cell-based, plate reader, dry powder samples, cytotoxicity control for PAX8 inhibitor project, dose response (AID 743045).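 Note: 0% = neutral control median and -100% = positive control median; more negative values mean more cell killing.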
A short description of experiment [6]: A2780 cell killing – plate reader, dry powder samples, cytotoxicity control, dose response (AID 743046).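 Note: 0% = neutral control wells and -100% = cytotoxic reference compound.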
Experiment [7] in a line: CMV-driven luciferase expression suppression in HEK293 – cell-based, luminescence, dry powder, counter-screen for Pax8 inhibitor project, dose response (AID 743020;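 active = signal-lowering compounds whose fitted half-maximal concentration is at or below twice the top tested dose in every run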;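 note: HEK293 cells stably expressing the CMV luciferase reporter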).
Experiment [8] concerns the target Melanocortin receptor 4 (Homo sapiens) (UniProt P32245). Briefly: blockade of melanocortin 4 receptor signaling – cell-based, plate reader, cherry pick, counter-screen for LGR2 antagonist project, dose response (AID 743444).
Experiment [9] in a line: A549 cell cytotoxicity, dose response, cytotoxicity control, plate reader, cherry-pick, antagonist series (AID 743412).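 Note: 0% = neutral control wells and -100% = positive control wells.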
The nature of experiment [10]: toxicity toward HepG2 liver cells – cell-based, plate reader, cherry-pick, antagonist series, cytotoxicity control, dose response (AID 743416).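 Note: 0% = neutral control wells and -100% = positive control wells.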
Experiment [11] is described as follows: small-molecule DNA binding by polarization – biochemical, fluorescence polarization, cherry-pick, counter-screen for EWS/Fli inhibitor project, dose response (AID 720586;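 active = fitted curve reaches a 35% signal fall AC35 below twice the sample's top valid tested dose, actives reach about 48 µM in these data; inactive = the rest, including activity in the rising direction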;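 note: 0% = neutral control median and -100% = 10 µM mitoxantrone control median; lower polarization ratio signals compound binding to DNA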).
Experiment [12] can be described thus: OVCAR-3 cell viability loss – plate reader, dry powder samples, PAX8 inhibitor project, dose response (AID 743044). As to conditions: NIH:OVCAR-3 ovarian cancer cell viability, hits give low values; at 4.2 µM unless noted.
Experiment [13] is described as follows: OVCAR8 cell viability loss – plate reader, dry powder samples, PAX8 project, dose response (AID 743197).

For part of these data: Measured potencies and affinities stand elsewhere. Records with an inconclusive call do not appear. A number with no mark means an inactive call. The list shows a part of the results. The source made the active and inactive calls. Unless noted, the rule behind the calls is not given here.

Consider `COC(=O)C12OCC34C(CC5C(C)=C(O)C(=O)CC5(C)C3C(O)C1O)OC(=O)C(OC(=O)/C=C(\C)C(C)C)C24` (stereo unspecified), for which the result in experiment [1], in experiment [2] and in experiment [3] was inactive.

`Cc1ccc(OC(=O)N(C)C[C@@H]2OCc3ccccc3-c3c(n(C)c4ccccc34)C(=O)N([C@@H](C)CO)C[C@H]2C)cc1`: the call in [1], in experiment [2], in experiment [3], in experiment [4] and in [5] was inactive. In addition, the activity change, negative = cytotoxicity in experiment [6] is -16.8% [at 8 µM].

`NC(=S)c1cn(C2OC(CO)C(O)C2O)c2ncnc(N)c12` (stereo unspecified): the call in experiment [1], in experiment [7] and in [3] was inactive.

For `O=C1NC2C(=CC(O)C(O)C2O)c2cc3c(cc21)OCO3` (stereo unspecified), the result in experiment [1], in experiment [7] and in [3] was inactive.

`CCC(C)C1NC(=O)C(NC(=O)C(CC(C)C)N(C)C(=O)C2CCCN2C(=O)C(C)O)C(C)OC(=O)C(Cc2ccc(OC)cc2)N(C)C(=O)C2CCCN2C(=O)C(CC(C)C)NC(=O)[C@H](C)C(=O)[C@H](C(C)C)OC(=O)CC1O` (stereo partly specified): the molecule was called inactive in experiment [1], in [7] and in experiment [3].

As for `COc1ccc(C[C@H]2NC[C@H](O)[C@H]2OC(C)=O)cc1`, the outcome in experiment [1] and in experiment [3] was inactive.

On to `CCCCCCCCCCCCn1ccc(=N)cc1`, for which the result in experiment [1] and in experiment [3] was inactive.

As to `O=c1[nH]c2ccccc2n1C1CCN(C(c2cccs2)c2nnnn2-c2ccc3c(c2)OCCO3)CC1` (stereo unspecified), in experiment [7], the call was inactive.

Regarding `O=c1c2ccccc2nc(/C=C/c2ccc([N+](=O)[O-])o2)n1-c1ccc(O)cc1`, in experiment [8], the call was inactive.

As for `CC(=O)OC1CC(OC2C(O)CC(OC3C(O)CC(OC4CCC5(C)C(CCC6C5CC(O)C5(C)C(C7=CC(=O)OC7)CCC65O)C4)OC3C)OC2C)OC(C)C1OC1OC(CO)C(O)C(O)C1O` (stereo unspecified), the result in experiment [1] and in [3] was inactive.

As to `O=C(O)c1nn(Cc2ccc(Cl)cc2Cl)c2ccccc12`, the result in [9], in experiment [10] and in [8] was inactive.

Take `CC1OC(OC2C=C3CCC4C(CCC5(C)C(c6ccc(=O)oc6)CCC45O)C3(C)CC2)C(O)C(OC2OC(CO)C(O)C(O)C2O)C1O` (stereo unspecified): the molecule was classed as inactive in [1] and in [3].

For the molecule `O=Cc1cn(Cc2cccc([N+](=O)[O-])c2)c2ccccc12`, the molecule was classed as inactive in [9].

On to `C[C@]12CC[C@H](O)C[C@H]1CC[C@@H]1C2CC[C@]2(C)[C@@H](C3=CC(=O)OC3)[C@@H](O)C[C@]12O` (stereo partly specified), for which the molecule was called inactive in experiment [11].

As for `O=C(Cc1ccccn1)N1CCCCN2[C@@H](CO)[C@@H](c3ccc(-c4ccc(F)cc4)cc3)[C@@H]2C1`, the call in [2], in experiment [7], in [3], in experiment [4], in [5] and in experiment [6] was inactive. In addition, the molecule was classed as inactive in [13]. The max activity in experiment [12] is 9.98%.

Take `CNC(=O)Oc1cccc(-c2cn3cc(Cl)ccc3n2)c1`: the molecule was called inactive in [9] and in experiment [10].

Take `O=c1[nH]c2ccccc2n1C1CCN(C(c2ccccc2OC(F)(F)F)c2nnnn2Cc2ccccc2)CC1` (stereo unspecified): the result in experiment [10] was inactive.

Turning to `CC(C)(C)n1cc(C(=O)c2ccc3ccccc3c2O)cn1`, in [10], the result was inactive.

As for `CC1CC(C)(O)CC(C(O)CC2CC(=O)NC(=O)C2)C1=O` (stereo unspecified), the outcome in experiment [7] and in [3] was inactive.

For the molecule `O=C1NC(=O)N(CCc2ccc(F)cc2)C(=O)/C1=C/C=C/c1ccccc1`, in [11], the outcome was inactive.

As to `COC(=O)C1=C(c2ccc(F)cc2OCc2ccccc2)C[C@@H]2CC[C@H]1N2C(=O)NCc1ccc(C(F)(F)F)cc1`, the result in [1] and in experiment [3] was inactive.

In the case of `COc1cc2c(cc1OC)CN(c1ccc([N+](=O)[O-])c(C(F)(F)F)c1)CC2`, the molecule was classed as inactive in experiment [10] and in experiment [8].

For `CCCCN=C[C@]12CCC(O)CC1(O)CCC1[C@@H]2CC[C@]2(C)[C@H](C3C=CC(=O)O3)CCC12O` (stereo partly specified), the molecule was classed as inactive in experiment [7].

For `C[C@]12CC[C@H]3[C@@H](CC[C@]4(O)C[C@@H](O)CC[C@]34C=O)[C@@]1(O)CC[C@@H]2C1=CC(=O)OC1`, the molecule was classed as inactive in experiment [3].

Turning to `C=Cc1cc(OC)c2c(c1)c(=O)oc1c2cc(OC)c2c(O)ccc(C3OC(C)C(O)C(C)(O)C3O)c21` (stereo unspecified), the outcome in [1] and in experiment [3] was inactive.

As to `CCC(c1nnnn1Cc1ccccc1)N1CCC(n2c(=O)[nH]c3ccccc32)CC1` (stereo unspecified), the outcome in experiment [7] was inactive.

With `CCC(C)(O)C(=O)OC1C(=O)OC2CC3C(C)=CC(=O)C(O)C3(C)C3C4(O)OCC23C1C(C)C4O` (stereo unspecified), the outcome in experiment [7] and in [3] was inactive.

Consider `C[C@]12CCC3C(CCC4=CC(O)CC[C@@]43/C=N/O)C1(O)CCC2C1=CC(=O)OC1` (stereo partly specified), for which the molecule was classed as inactive in [7].

Regarding `N#Cc1ccc2nc(-c3ccc(CN4CCC(n5c(=O)[nH]c6ccccc65)CC4)cc3)c(-c3ccccc3)nc2c1`, the outcome in [1] and in [3] was inactive.

For the molecule `CC12CCC(O)CC1CCC1C2CCC2(C)C(C3=CC(=O)OC3)CCC12O` (stereo unspecified), the outcome in experiment [1] and in experiment [3] was inactive.

Regarding `Clc1cccc(N2Cc3cc(-c4ccccc4)ccc3-n3nncc3C2)c1`, the molecule was called inactive in [9] and in experiment [10].
